SMN2 splice up: qHTS Assay for Enhancers of SMN2 Splice Variant Expression | actives 2.8% (n = 210,000) | HEK293 SMN2-luciferase splicing reporter, luminescence, 30-36 h | Potency, µM (top dose mostly 46.1 µM), for the others: at the top dose activity change, positive = activation, usual class: activators | AID 1458, 2008; further: % of control where 0% means no effect; nearly all actives have a fitted effect of over 55% in size
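HEK293 cells carry an SMN2 minigene-luciferase reporter in which exon 7 inclusion puts luciferase in frame. Cells were seeded at 2000 cells/well, attached for 10-12 hours, then exposed to compounds for 30-36 hours at 37C before ONE-Glo luminescence.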
ELG1 genotox: qHTS screen for small molecules that induce genotoxicity in human embryonic kidney (HEK293T) cells expressing luciferase-tagged ELG1; HEK293T ELG1-luciferase reporter, luminescence, 16 h; Potency, µM (doses to about 46 µM), for inactives: top-dose activity change, positive = activation, most hits filed as activators; AID 504466, 2011; actives 1.3% (n = 330,000); further: % of control where 0% means no effect; nearly all actives have a fitted effect of over 60% in size
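Step 1: seed 2,000 HEK293T ELG1-luciferase cells per well. Step 2: add compound or DMSO, incubate 16 hr at 37 °C. Step 3: ONE-Glo, 30 min at room temperature, read luminescence.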
ELG1 DNA repair: qHTS screen for small molecules that inhibit ELG1-dependent DNA repair in human embryonic kidney (HEK293T) cells expressing luciferase-tagged ELG1 | actives 2.3% (n = 330,000) | HEK293T ELG1-luciferase reporter, luminescence, 16 h; DNA damage induced by 5-fluorouridine | Potency, µM (top dose mostly 46.1 µM), for the others: at the top dose activity change, negative = inhibition, actives largely listed as inhibitors; further: on the % scale 0 is the no-effect control and ±100 the full control effect; nearly all actives have a fitted effect of over 55% in size
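5-Fluorouridine DNA damage + compound/DMSO, 2,000 cells/well, 16 h, 37 °C/5% CO2. ONE-Glo, 30 min RT, luminescence. Readout = decrease in reporter signal.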
NPC1 prom act: qHTS Assay for NPC1 Promoter Activators. Potency, µM (highest dose often 9.22 µM), for the others: top-dose activation, actives largely listed as activators. Huh7 NPC1 promoter luciferase reporter, 24 h. actives 2.4% (n = 320,000); further: % of control where 0% means no effect; nearly all actives have a fitted effect of over 60% in size
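Stably transfected Huh7 (NPC1 promoter→luciferase), 1500 cells/well in Opti-MEM + 10% FBS, 2 h settle, then compound 24 h at 37 °C. Luminescence after 10 min with Amplite reagent.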
FLuc counter: qHTS profiling assay for firefly luciferase inhibitor/activator using purifed enzyme and Km concentrations of substrates (counterscreen for miR-21 project) | Luciferin 4-monooxygenase (Photinus pyralis), P08659 | purified FLuc, Km substrates, luminescence inhibition | Potency, µM (titrated, usually from 57.5 µM), inactives show at the top dose activity change, negative = inhibition, most hits filed as inhibitors | actives 6.9% (n = 360,000) | AID 588342, 2011;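 further: plate controls were vehicle for no effect and reference inhibitor for full effect; nearly all actives have a fitted effect of over 55% in size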
Target sequence (P08659 whole entry, looked up): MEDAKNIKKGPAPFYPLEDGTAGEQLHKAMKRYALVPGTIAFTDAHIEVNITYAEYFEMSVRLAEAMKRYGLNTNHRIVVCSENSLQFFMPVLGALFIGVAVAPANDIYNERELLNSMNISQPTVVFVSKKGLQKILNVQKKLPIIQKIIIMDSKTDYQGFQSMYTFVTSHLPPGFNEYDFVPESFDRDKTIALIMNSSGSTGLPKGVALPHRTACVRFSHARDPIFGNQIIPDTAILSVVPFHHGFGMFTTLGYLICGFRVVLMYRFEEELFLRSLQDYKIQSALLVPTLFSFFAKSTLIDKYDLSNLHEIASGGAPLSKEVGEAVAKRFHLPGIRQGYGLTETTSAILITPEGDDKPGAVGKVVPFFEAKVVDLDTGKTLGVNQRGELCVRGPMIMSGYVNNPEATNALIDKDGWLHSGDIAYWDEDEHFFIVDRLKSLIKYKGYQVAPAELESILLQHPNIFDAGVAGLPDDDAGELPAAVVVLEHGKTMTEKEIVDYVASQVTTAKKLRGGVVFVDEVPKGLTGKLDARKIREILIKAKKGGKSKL
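Purified P. pyralis luciferase (10nM final) with 10uM D-luciferin and 10uM ATP (Km levels) in 50mM Tris acetate pH 7.5, 10mM Mg acetate, 0.01% Tween-20, 0.05% BSA; qHTS 6-point titration, ~60 µM downward; luminescence read.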
Rab9 prom act: qHTS Assay for Rab9 Promoter Activators; Huh7 Rab9 promoter-luciferase reporter, luminescence, 24 h; Potency, µM (titrated, usually from 9.22 µM), for the others: at the top dose activation, negative = inhibition, hits mostly activators; actives 2.8% (n = 320,000); AID 485297, 2010; further: % of control where 0% means no effect; nearly all actives have a fitted effect of over 60% in size
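Measured in stably transfected Huh7 cells bearing a Rab9 promoter–luciferase construct: 24 h compound treatment at 37 °C, followed by luminescence detection.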
Numbers without * were called inactive; ? = inconclusive; . = no result given; [ ] = remark or other dose. Sampled rows, rich in hits. Any-hit rate of the full collection: about 9.2%. The call rests on the fitted dose curve; in most records, active means well fitted curve in the direction sought with a large enough effect; inconclusive means small, poorly fitted or top-dose-only effect, or another doubt; inactive means no such curve, though single readings can be large; an effect the other way counts as inactive or inconclusive. Potency means the concentration at half of the fitted maximal effect.

SMILES | SMN2 splice up | ELG1 genotox | ELG1 DNA repair | NPC1 prom act | FLuc counter | Rab9 prom act
COc1cccc(Nc2ccc(Nc3cccc(OC)c3)nn2)c1 | 4% | -1% | -19% | -2% | 19µM* | -7%
NC(=O)c1ccccc1N/C=C1\CCCCC1=O | 9% | 10% | 25% | 5% | -10% | -3%
Cc1ccc(C(=O)c2sc3nsc(C)c3c2N)cc1 | 10µM* | 0.58µM* | ? | 1.1µM* | 1.7µM* | 2.8µM*
Cc1ccc(C2=NC(c3ccccc3)=Nc3ccc(Cl)cc3N2)cc1 | -5% | . | . | . | 11µM* | .
Cc1c(O)ccc(/C(Cc2ccc3ccccc3n2)=N\N)c1O | . | 10% | ? | 19% | 15µM* | 17%
CC(=O)N(C)c1ccc(OCC(O)Cn2c3ccc(Cl)cc3c3cc(Cl)ccc32)cc1 (stereo unspecified) | -128% | -24% | 18µM* | -4% | 2% | -8%
O=C(Nc1ccon1)c1cc(-c2ccccc2)nc2ccccc12 | -8% | -5% | -24% | 0% | -12% | 0%
CC(=O)Nc1ccc(S(=O)(=O)N/N=C/c2ccc(C)s2)cc1 | ? | ? | ? | 17% | 11µM* | ?
O=C(CSc1nnc(Cc2ccccc2)o1)c1ccccc1 | 5% | ? | ? | 13% | ? | 5%
CCCN(CC(=O)Nc1ccccc1C)C(=O)c1ccc2ccccc2n1 | . | 0% | 5% | -6% | 2% | 3%
O=C(Nc1nc2ccccc2[nH]1)C1CCCC1 | 11µM* | ? | ? | 1.6µM* | 15µM* | 1.3µM*
O=C(N/N=C/c1c[nH]c2ccccc12)c1cc(-c2ccc(-c3ccccc3)cc2)n[nH]1 | 24% | 13% | ? | 30% | 1.3µM* | ?
CC/C(=N\NC(=O)c1cc(C2CC2)[nH]n1)c1ccccc1 | . | ? | ? | 3.5µM* | 13µM* | ?
COc1ccc(/C=N/NC(=O)c2ccccc2OC)cc1COc1ccccc1[N+](=O)[O-] | . | -11% | 13µM* | 8% | -7% | 8%
CNC(=O)c1cc2c(s1)CCCCCC2 | 4% | 0% | ? | 0% | 13µM* | 3%
O=C(NC1CCCCC1)c1cc(-c2ccc(O)cc2)on1 | . | ? | ? | 2.5µM* | ? | 3.2µM*
C/C(=N/NC(=O)c1cccs1)c1cccc(N)c1 | . | ? | ? | ? | 19µM* | ?
CCc1ccc(C(=O)c2cn(CC(=O)Nc3ccc(OC)c(Cl)c3)c3nc(C)ccc3c2=O)cc1 | . | . | . | . | -5% | .
O=C(/C=C/c1ccccc1Cl)c1ccc[nH]1 | 19% | ? | ? | 10% | 7.6µM* | 27%
Cc1cccc(N2CCN(C(=O)c3cccc(N4C(=O)C5CC=CC(C)C5C4=O)c3)CC2)c1C (stereo unspecified) | -27% | -10% | 23µM* | -1% | -1% | -3%
Cc1ccc(-n2nnc(-c3nsc(NC(=O)c4ccccc4C)n3)c2C)cc1Cl | . | . | . | . | 0% | .
CCOC(=O)c1ccc(NC(=O)c2oc3ccc4c(c3c2C)C(=O)CC(C)(CC)O4)cc1 (stereo unspecified) | 5% | . | . | . | -16% | .
COc1ccc(N2CC(O)=C(c3nc(-c4ccc(F)cc4)cs3)C2=N)cc1OC | -2% | -3% | 13µM* | 29% | ? | ?
CC(=O)N(C(C)=O)c1nc(-c2ccccc2)cn1/N=C/c1cccc([N+](=O)[O-])c1 | . | -2% | ? | 2% | -20% | -5%
Cc1ccc(/C=C(\C#N)C(=O)Nc2cccc(C)n2)cc1 | . | -3% | -16% | 4% | 2.4µM* | -2%
SMILES | SMN2 splice up | ELG1 genotox | ELG1 DNA repair | NPC1 prom act | FLuc counter | Rab9 prom act
Cc1ccc(-c2nc3cccnc3s2)cc1NS(=O)(=O)c1ccc2c(c1)OCCO2 | ? | 15% | ? | 8% | -13% | -3%
Cc1ccc(C)c(CSC2=NCCN2C(=O)c2cccs2)c1 | -2% | -5% | ? | 0% | -14% | 0%
O=C(N/N=C/c1ccc(F)c(F)c1)c1cc2c(s1)-c1ccccc1CC2 | 11% | 8% | 10% | 0% | 1% | -1%
Cc1ccc(CCNC(=O)c2cnc3c(-c4ccc(F)cc4)c(C)nn3c2C)cc1 | . | . | . | . | 0% | .
O=C(O)c1cccc(NC(=O)c2cc(NC(=O)c3ccccc3)cc(NC(=O)c3ccccc3)c2)c1 | . | 6% | 18% | 0% | ? | 3%
CN(C)S(=O)(=O)c1cccc(NC(=O)COC(=O)/C=C/c2ccc3c(c2)OCO3)c1 | 6% | 10% | -10% | -1% | 12µM* | 5%
O=C(Nc1ccccc1)Nc1ccc(F)cc1F | ? | ? | ? | ? | 12µM* | 4.5µM*
O=C(Nc1ccc2ccccc2n1)Nc1ccccc1F | . | 4% | ? | ? | 1% | 24%
CCc1ccc(N2CC(C(=O)NC3CCCCC3C)CC2=O)cc1 (stereo unspecified) | . | -3% | -8% | -2% | -1% | -2%
Brc1ccc(/C=N/Nc2ccc3ccccc3n2)cc1 | ? | ? | ? | 3.5µM* | 3µM* | 2.5µM*
NS(=O)(=O)c1cc(Br)c(N=Nc2ccc(O)c3ncccc23)c(Br)c1 | 15%[9.22 µM] | . | . | . | . | .
Cc1ccc(-c2nc(N)s[n+]2-c2ccccc2)cc1 | -13% | -4% | ? | 2% | ? | -6%
C/C(=N\N1C(=O)c2ccccc2C1=O)c1cccc([N+](=O)[O-])c1 | 13% | 0% | 10% | -1% | 17µM* | 1%
CCc1ccc(CN(Cc2ccco2)C(=O)c2cc(-c3ccc(Cl)cc3)on2)cc1 | . | . | . | . | 0% | .
COc1cc(NC(=O)c2ccc(Cl)cc2)c2ncccc2c1 | . | 1% | 0% | 6% | ? | -5%
CCNC(=O)C1CCN(c2nc3ccccc3nc2C(F)(F)F)CC1 | . | . | . | . | 6% | .
CCn1cc(C(=O)OCC(=O)c2cc(C)n(-c3ccccc3F)c2C)c(=O)c2ccc(C)nc21 | 12% | 1% | ? | -1% | ? | -6%

Source: PubChem BioAssay (National Center for Advancing Translational Sciences (NCATS))
